Data reported in the supplement of paper PMC11417369.
± gives the standard deviation of the averaged measurements. Whole data set: some 25,000 sequences, median “ln(normalized median fluorescence intensity)” near 8.9, cut for the highest 2% near 10. The list comes from a sample in which the highest values are over-represented; it also holds similar and randomly drawn sequences.

test system: PfAP2-LT AP2 domain (GST-tagged); test: gcPBM binding intensity (ln(normalized median fluorescence intensity)); higher = stronger DNA binding
Summary of the method: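 Plasmodium falciparum DNA-binding domains carrying a GST tag were expressed in E. coli and applied for 1 h, at about 25 μg on average, to an Agilent 4 × 180k array. The array held primer-extended double-stranded 36-bp intergenic genomic probes together with negative controls, and binding took place in 1× PBS with 1% milk, 0.2 mg/ml BSA, 0.5% salmon testes DNA and 0.03% Triton X-100. An Alexa488 anti-GST antibody detected bound protein, and the array was scanned at 488 nm. Binding intensity is taken as the highest Masliner-normalised natural-log median intensity across replicate spots of either probe orientation.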

Point of comparison: “AAAAAATTAGATTATGCACACACACTAATAAATAAT [CACACA_site8604]”, “gcPBM binding intensity (ln)” value 9.38 ± 0.32. Against it:
- ATATTTTCCCTTTATAGGAGCACAAAAATTAAATGT [CACACA_negctrl_site1114] — lower, 8.46 ± 0.35
- AGGAAATGTTTATATACATGCATAATTAAATATAAT [TGCATGCA_site672] — within error, 8.74 ± 0.46
- AAAAAAAACACGCGCACACACACACCCACAGACACA [CACACA_site5253] — higher, 10.2 ± 0.14
- AAAAAAAACACGCGCACACACACACCCACCCACCGA [CACACA_site2206] — higher, 10.32 ± 0.078
- AAAAAAAAAACAAATACACACGCACCCAAAAAAAAA [CACACA_site8166] — within error, 9.61 ± 0.18
- TACACAAACAGACACACACACACACGCGCACAAAAA [CACACA_site7192] — higher, 10.06 ± 0.042
- AAAAAAACAACATGCACACGCACACCCAAAAAAAGC [CACACA_site72] — within error, 9.84 ± 0.32
- AAAAAAAAAACACGCGCACACACACCCACCCACCCA [CACACA_site8689] — higher, 10.365 ± 0.0071
- AAAAAAAACAAATACACACGCACACCGAAAAAAAAA [CACACA_site803] — within error, 9.6 ± 0.39
- ATAGACAGCGCACAAACACACAAACACCCACCCACA [CACACA_site8043] — within error, 9.99 ± 0.31
- AGAAAAAAACAACATGCACACGCACCCACAAAAAAA [CACACA_site7908] — within error, 9.51 ± 0.28
- GTTTTGTACATATTCTCACACATATAAAAATACCCA [CACACA_site4446] — within error, 8.77 ± 0.42
- TATATATATATATATATACACACTATATAATTCAAA [CACACA_site1023] — within error, 9.67 ± 0.042
- GAATAAAAATTTTAATGTACATATTTTTTATTTATA [XGTACX_site8935] — lower, 8.41 ± 0.49
- TTTTTTTTTTTTTGATGTACTTATTTAATAAGATAT [XGTACX_site376] — lower, 8.38 ± 0.47
- ATATATAATATTTTTATTTTTATTTTTTTTTTATGA [TGCATGCA_negctrl_site577] — lower, 8.34 ± 0.49
- AAAAAGATAAAATATACATGCATATATAATATACAT [TGCATGCA_site488] — within error, 8.94 ± 0.4
- TAAACAGAAGCACATACACACACTCAAAAAAAAAAA [CACACA_site3051] — within error, 9.53 ± 0.39
- CTTTATATATATTGCGTGCACATTTTTTTTTTTTTT — within error, 8.99 ± 0.53
- TATATATATATATATGTGCACATTTATTGCCTTTGC — higher, 10.11 ± 0.071
- ACATATTATATATGTGTGCACATATATATATATTTA [GTGCAC_site9591] — within error, 9.7 ± 0.33
- TATAGATGTGGTTTATGTACATACTATAAAAAATCA [XGTACX_site1400] — within error, 8.7 ± 0.49
- CGTATTTATATAATTACACACCATATTATAATTATT [CACACA_site3760] — within error, 8.84 ± 0.44
- TTTCTTTATTTATAATAATTTTTTATTAAAAATAGA [CACACA_negctrl_site1610] — lower, 8 ± 0.49
- GATATAAACGTATATGTACATATATATATATATATA [GTGCAC_negctrl_site186] — higher, 10.1 ± 0.38
- TTACAAAAAAAAAGGCGCGGATGGGGGCAATAGCAA [CACACA_negctrl_site238] — within error, 9.39 ± 0.45
- ATTATGCACAGACACACACACACACTACTAAAAAAT [CACACA_site7252] — higher, 10.2 ± 0.28
- TGCACAAAATTATGCACACACCTAAAATTAATTTTT [CACACA_site5596] — within error, 9.06 ± 0.34
- ATTATGCACCAACACACACACACACCCCTAAAAAAT [CACACA_site2568] — higher, 10.04 ± 0.057
- TGCACAGACGGACACACACACAACTAAAAAATAATG [CACACA_site5424] — within error, 9.69 ± 0.61
- ATTATGCACGGACACACACACACACCCCTAAAAAAT [CACACA_site5426] — higher, 10.1 ± 0.32
- ATTTTTTCTTATAAAAAAGAAAAAGAAAAAGAAAAA [CACACA_negctrl_site1216] — lower, 8.02 ± 0.42
- GTTTAGATAAAAGGGCGTACATCTATTTTTGACTAA [XGTACX_site7170] — lower, 8.62 ± 0.36
- GAAACGATTTAATACACACACGTATTATAGATATAT [CACACA_site6666] — within error, 9.25 ± 0.34
- ATTTTTTTTGTTTATTCTTATGTGGTTATTAAATTA [CACACA_negctrl_site1000] — within error, 8.72 ± 0.52
- TACAGACAGAAATGCACACACATATATATATATATA [CACACA_site2283] — higher, 10.2
- TACACCCAGAAATGCACACACATATATATATATATA [CACACA_site5289] — higher, 10.26 ± 0.071
- TTATATAAAGAATGTACACACAGAAATGCACCCACA [CACACA_site2282] — within error, 9.39 ± 0.2
- TATACACACAGACATGCATGCACATATATATATACA [TGCATGCA_site30] — within error, 9.54 ± 0.42
- TGTACACCCAGAAATGCACACACATATATATATATA [CACACA_site8716] — within error, 9.94 ± 0.29
- TACAGACAGAAATGCACACACATATTTATATTTATA [CACACA_site7139] — within error, 9.35 ± 0.3
- TCATCATATTATATATGTACATATATAATAATTTAT [XGTACX_site1625] — lower, 8.62 ± 0.42
- TATTAATACAGACACACACACACACCCAATAAAATA [CACACA_site243] — higher, 10.29 ± 0.05
- AATTAATAACAAAATAAACACACATATATAAATACA [CACACA_site8456] — within error, 9.03 ± 0.38
- ATAATTAACAAATACACACACACACCCAGACAAAAA [CACACA_site4445] — higher, 10.2
- TATTAATACAGACACACACACACACTAATTAAAATA [CACACA_site7967] — higher, 9.96 ± 0.2
- GTATTATAGTATAATACACACCCAAATATTAAAAAG [CACACA_site7404] — within error, 9.02 ± 0.41
- AAAAAAAAAAAATACACACAAACACAAATTAAATAA [CACACA_site3809] — within error, 9.32 ± 0.32
- ACATAATTAACAAATACACACACACCCACCCACAAA [CACACA_site8069] — higher, 10.3 ± 0.13
- TTTATTTATTAATACACACACACACGCCCACAAAAT [CACACA_site6253] — higher, 9.995 ± 0.05
- TTTATTTATTAATACACACACACACCCCCACAAAAT [CACACA_site240] — higher, 10.1 ± 0.22
- TTTTTATTTATTAATACACACACACCCACCCACAAA [CACACA_site7965] — higher, 9.805 ± 0.064
- TTTATTTATTAATACACACACACACCCAGACAAAAT [CACACA_site4292] — higher, 10 ± 0.099
- ATTAATTATATATATACACACACATACACCCAAATA [CACACA_site9126] — within error, 9.66 ± 0.23
- TGAACATGTTAAAATAAACACACAGCTAAGGTTTTT [CACACA_site7934] — within error, 8.94 ± 0.4
- TTATATATATATATATGTACACATATATAACATGAT [XGTACX_site6643] — within error, 9.19 ± 0.28
